# Calls of active or inactive are those of the source. Unless noted, the rule behind the calls is not given here.
# Tests used:
# [1] = A549 cell viability effects, profiling panel, calcein-AM fluorescence, 48 h, basal (AID 1162); conditions: higher = more signal; note: test concentration not given here
# [2] = adipocyte viability effects, profiling panel, cell-based, 3T3-L1 adipocytes, calcein-AM fluorescence, 48 h, basal (AID 1163); conditions: 3T3-L1 adipocytes viability, higher = more signal; note: test concentration not given here
# [3] = HepG2 cell viability effects, profiling panel, calcein-AM fluorescence, 48 h, basal (AID 1164); conditions: higher = more signal; note: test concentration not given here
# [4] = MM1S cell viability effects, profiling panel, calcein-AM fluorescence, 48 h, basal (AID 1165); conditions: higher = more signal;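 note: viability of MM1S multiple myeloma cells under basal unstimulated conditions; test concentration not given here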
# [5] = basal RPMI8226 viability, no added stimulus, profiling panel, cell-based, calcein-AM fluorescence, 48 h, PK04 Diversity Set (AID 1166); conditions: RPMI8226 myeloma viability, higher = more signal;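 note: cells grown under basal conditions without added stimulus; test concentration not given here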
# [6] = basal HepG2 mitochondrial membrane potential changes, profiling panel, cell-based, JC-1 fluorescence, 24 h, 100 nL compound (AID 1167); conditions: higher = more signal; note: test concentration not given here
# [7] = basal 3T3-L1 adipocyte mitochondrial potential changes, profiling panel, cell-based, JC-1 fluorescence, 3T3-L1 adipocytes, 24 h, 100 nL compound (AID 1168); conditions: JC-1 mitochondrial fluorescence, higher = more signal, called active from +8 up or from −8 down; note: test concentration not given here
# [8] = basal RPMI8226 mitochondrial membrane potential changes, profiling panel, cell-based, JC-1 fluorescence, 24 h, 100 nL compound (AID 1169); conditions: RPMI8226 myeloma, JC-1 mitochondrial potential fluorescence, higher = more signal; note: test concentration not given here
# [9] = basal MM1S mitochondrial membrane potential changes, profiling panel, cell-based, JC-1 fluorescence, 24 h, 100 nL compound (AID 1170); conditions: higher = more signal; note: test concentration not given here
# [10] = A549 lung cancer cell viability effects, profiling panel, resazurin fluorescence, 24 h, PK04 Diversity Set (AID 1171); conditions: higher = more signal, called active from +8 up or from −8 down; note: test concentration not given here
# [11] = HepG2 liver cancer cell viability effects, profiling panel, resazurin fluorescence, 24 h, PK04 Diversity Set (AID 1172); conditions: higher = more signal; note: test concentration not given here
# [12] = basal S. cerevisiae growth modulation, no modifier, primary screen, OD600, strain BY4716, 24 h, basal condition (AID 1173); conditions: OD600, 24 h, higher = more signal, called active from +8 up or from −8 down
# [13] = MM1S myeloma cell viability, profiling panel, resazurin fluorescence, basal, 24 h, PK04 Diversity Set (AID 1174); conditions: higher = more signal, called active from +8 up or from −8 down;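 note: MM1S multiple myeloma cell line; test concentration not given here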
# [14] = biological target: Dihydroorotate dehydrogenase (quinone), mitochondrial (Plasmodium falciparum (isolate 3D7)) (UniProt Q08210); assay: PfDHODH enzyme inhibitors, primary screen, biochemical, C-terminal His tag, absorbance 600 nm (AID 1175); conditions: DCIP absorbance 600 nm, higher = more signal, called active from +8 up or from −8 down;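 note: recombinant parasite enzyme with a five histidine tag at its C terminus; test concentration not given here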
# [15] = P. aeruginosa biofilm formation inhibitors, primary screen, strain PAO1, LB-PBS medium, absorbance 600 nm (AID 1176); note: test concentration not given here; conditions: P. aeruginosa PAO1 growth/biofilm, A600, 12 h; higher = more signal
# [16] = S. cerevisiae RM11-1a growth modifiers, primary screen, strain RM11-1a, OD600, basal, 24 h (AID 1177); conditions: OD600, 24 h, higher = more signal, called active from +8 up or from −8 down;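 note: cultures grown under basal conditions with no added stressor; test concentration not given here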
# [17] = E. coli acrAB mutant growth effects, primary screen, E. coli filamentation inducers, strain DRC39, OD650, 24 h (AID 1178); conditions: higher = more signal, called active from +8 up or from −8 down;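 note: growth measured as culture turbidity by optical density at 650 nm; test concentration not given here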
# [18] = E. coli acrAB mutant growth effects, primary screen, E. coli filamentation inducers, strain DRC39, OD650, 48 h (AID 1179);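 note: screen aims at cell division blockers that make cells filament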; conditions: E. coli DRC39 delta-acrAB growth, higher = more signal, called active from +8 up or from −8 down
# [19] = RPMI8226 myeloma cell viability, profiling panel, resazurin fluorescence, basal, 24 h, PK04 Diversity Set (AID 1180); conditions: higher = more signal;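 note: RPMI8826 multiple myeloma cell line at 5000 cells per well; test concentration not given here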
# [20] = biological target: E3 ubiquitin-protein ligase XIAP (Homo sapiens) (UniProt P98170); assay: XIAP binders, primary screen, biophysical, small-molecule microarray, fluorescence 635 nm (AID 1181); conditions: small-molecule microarray binding, higher = more signal;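 note: score merges 667 nm emission and signal to noise over triplicate slides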
# Sequence of E3 ubiquitin-protein ligase XIAP (Homo sapiens) (P98170 whole entry, looked up): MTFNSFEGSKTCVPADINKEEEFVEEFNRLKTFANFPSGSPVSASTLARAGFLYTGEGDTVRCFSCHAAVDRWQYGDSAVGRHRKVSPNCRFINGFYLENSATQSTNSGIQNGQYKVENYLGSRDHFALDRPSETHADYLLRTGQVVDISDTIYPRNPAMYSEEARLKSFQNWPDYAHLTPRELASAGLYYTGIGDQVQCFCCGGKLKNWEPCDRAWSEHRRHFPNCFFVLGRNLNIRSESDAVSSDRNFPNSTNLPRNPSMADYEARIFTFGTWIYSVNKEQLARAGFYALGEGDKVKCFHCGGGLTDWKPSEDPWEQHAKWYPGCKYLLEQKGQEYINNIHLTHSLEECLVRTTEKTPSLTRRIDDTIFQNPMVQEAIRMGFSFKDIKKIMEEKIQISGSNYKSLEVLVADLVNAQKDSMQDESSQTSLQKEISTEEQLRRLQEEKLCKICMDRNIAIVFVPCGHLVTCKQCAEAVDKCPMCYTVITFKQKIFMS
# Sequence of Dihydroorotate dehydrogenase (quinone), mitochondrial (Plasmodium falciparum (isolate 3D7)) (Q08210 whole entry, looked up): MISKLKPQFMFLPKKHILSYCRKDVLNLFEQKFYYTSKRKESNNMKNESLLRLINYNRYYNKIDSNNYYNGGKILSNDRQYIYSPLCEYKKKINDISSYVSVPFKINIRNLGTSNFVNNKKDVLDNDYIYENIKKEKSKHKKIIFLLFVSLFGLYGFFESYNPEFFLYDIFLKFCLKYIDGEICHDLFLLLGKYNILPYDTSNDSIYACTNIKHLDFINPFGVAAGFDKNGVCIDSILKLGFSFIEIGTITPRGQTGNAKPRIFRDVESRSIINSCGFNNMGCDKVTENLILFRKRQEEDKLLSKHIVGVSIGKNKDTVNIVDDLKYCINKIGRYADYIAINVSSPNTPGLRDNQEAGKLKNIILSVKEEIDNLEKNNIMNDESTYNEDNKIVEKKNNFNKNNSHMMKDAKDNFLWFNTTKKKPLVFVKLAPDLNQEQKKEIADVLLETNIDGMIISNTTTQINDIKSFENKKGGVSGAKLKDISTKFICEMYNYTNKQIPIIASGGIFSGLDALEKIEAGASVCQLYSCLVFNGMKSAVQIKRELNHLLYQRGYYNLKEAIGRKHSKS
SMILES,z-score [1],z-score [2],z-score [3],z-score [4],z-score [5],z-score [6],z-score [7],z-score [8],z-score [9],z-score [10],z-score [11],z-score [12],z-score [13],composite z-score [14],z-score [15],z-score [16],z-score [17],z-score [18],z-score [19],composite z-score [20]
COC(=O)CC=C[C@@H](C)[C@@H](C=NOC[C@@H](O)[C@H]1O[C@@H]2OC(C)(C)O[C@@H]2[C@H]1O)NS(=O)(=O)c1ccc(C)cc1,-0.234,0.531,0.104,-1.57,-0.34,0.153,0.158 (inactive),-0.15,-0.488,-0.854 (inactive),-0.687,0.185 (inactive),-0.502 (inactive),-0.241 (inactive),0.453 (inactive),0.0095 (inactive),-0.336 (inactive),0.447 (inactive),-0.609,-0.0445
CCOC(=O)NN=C1C[C@@H](O)[C@@H](O)[C@@H]2[C@@H]3C(=O)N(C(C)(C)C)C(=O)[C@@H]3CC[C@H]12,0.338,-0.666,1.34,0.469,0.541,0.361,0.314 (inactive),-0.252,-1.59,-0.974 (inactive),-1.46,-0.962 (inactive),-0.4 (inactive),-0.397 (inactive),0.434 (inactive),0.179 (inactive),0.408 (inactive),0.72 (inactive),-0.226,-0.246
COC(=O)[C@H](C)NC(=O)CCC1CC(OC(=O)NCCc2ccc(F)cc2)CC2(CCCC(COC(=O)NCCC(C)C)O2)O1 (stereo not given in full),1.22,0.464,-0.814,-3.65,-0.883,-0.591,0.521 (inactive),0.198,-1.51,0.693 (inactive),-0.666,-1.27 (inactive),0.711 (inactive),-2.05 (inactive),0.675 (inactive),-1.15 (inactive),0.29 (inactive),-0.947 (inactive),0.967,-0.102
O=c1n(Cc2cc3c(cc2Cl)OCO3)c(=O)n2n1CC[C@@H]1C(=NOC[C@@H](O)COCc3ccco3)[C@H]3O[C@H]3[C@@H](O)[C@@H]12,-0.158,-0.322,0.105,0.0423,-0.552,-0.611,-1.6 (inactive),0.0236,-0.211,-0.127 (inactive),-0.0975,0.919 (inactive),-0.316 (inactive),0.634 (inactive),0.471 (inactive),0.716 (inactive),-0.133 (inactive),-0.527 (inactive),-0.614,-0.0252
C[C@H](ON=C1[C@H]2CCn3c(=O)n(-c4ccccc4)c(=O)n3[C@H]2[C@H](O)[C@@H]2O[C@H]12)c1cn([C@H](CO)Cc2ccccc2)nn1,-0.142,-0.443,0.115,-0.403,-0.533,-0.633,-1 (inactive),-0.243,0.155,-0.16 (inactive),-0.189,-0.145 (inactive),-0.489 (inactive),-1.29 (inactive),0.0282 (inactive),-1.09 (inactive),0.571 (inactive),0.223 (inactive),-0.226,-0.106
COc1cccc([C@@H]2Oc3ccc(OC)cc3C(=O)[C@H]2O)c1,0.0549,0.856,-2.24,-2.89,-2.25,-2.31,-0.0174 (inactive),1.04,-0.27,-0.214 (inactive),0.115,-8.27 (active),0.0409 (inactive),-2.73 (inactive),-0.364 (inactive),-0.55 (inactive),-1.47 (inactive),-2.37 (inactive),0.329,-0.0773
COc1cccc([C@H]2Oc3ccc(OC)cc3C(=NOC[C@@H](O)[C@H]3O[C@@H]4OC(C)(C)O[C@@H]4[C@H]3O)[C@@H]2O)c1,-0.0077,0.568,-1.49,-0.174,-0.684,-1.27,-0.751 (inactive),-0.578,0.49,-0.794 (inactive),-0.791,-6.98 (inactive),-1.21 (inactive),0.474 (inactive),0.56 (inactive),-0.0039 (inactive),-0.218 (inactive),0.0308 (inactive),-0.687,0.0865
CC(C)=CCCC(C)=CCON=C1C[C@@H](O)[C@@H](O)[C@@H]2[C@@H]3C(=O)N(c4ccc(F)cc4F)C(=O)[C@@H]3CC[C@H]12,-1.39,0.719,0.0201,-3.06,0.579,-2.26,0.866 (inactive),-0.786,-1.55,0.619 (inactive),0.844,-2.97 (inactive),0.257 (inactive),-1.42 (inactive),0.671 (inactive),-0.777 (inactive),0.375 (inactive),0.438 (inactive),1.32,-0.0939

# Reference: PubChem BioAssay
